Data on five compounds can be found in PubChem BioAssay.

Activity calls are given as the source filed them.

The nature of assay [1]: optical density shifts of acrAB sulA E. coli – strain DRC41, OD650, 48 h, E. coli filamentation inducer project, primary screen (AID 1152).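 Also: E. coli MC1000 strain DRC41 lacking acrAB efflux pump and sulA.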 Conditions: higher = more signal, called active from +8 up or from −8 down.
The nature of assay [2]: probe aLefty1 binding on compound microarray – biochemical, small-molecule microarray, 635/667 nm fluorescence, primary screen (AID 1153).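 Also: score merges spot fluorescence with signal-to-noise ratio from the scanned slide images.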 Conditions: higher = more signal.
A short description of assay [3]: plasmodial surface anion channel blockers, osmotic lysis – cell-based, P. falciparum Indochina, OD700, 1 h, primary screen (AID 1154). The note with it: P. falciparum Indochina infected RBC osmotic lysis, higher = more signal, called active from +8 up or from −8 down.
Assay [4] is described as follows: plasmodial surface anion channel blockers, osmotic lysis – cell-based, P. falciparum Indochina, OD700, 2 h, primary screen (AID 1155).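 Also: lysis reports solute entry through the parasite surface anion channel PSAC.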 Conditions: P. falciparum Indochina infected erythrocytes, higher = more signal, called active from +8 up or from −8 down.
Assay [5] in a line: changes in parasitized red cell lysis, either direction – P. falciparum Indochina, OD700, 3 h, PSAC antagonist project, primary screen (AID 1156). Conditions: P. falciparum-infected erythrocytes, osmotic lysis, higher = more signal, called active from +8 up or from −8 down.
Assay [6] can be described thus: plasmodial surface anion channel blockers, osmotic lysis – cell-based, P. falciparum Indochina, OD700, 18 h, primary screen (AID 1157). Conditions: P. falciparum Indochina infected erythrocytes, osmotic lysis OD700, 18 h; higher = more signal, called active from +8 up or from −8 down.
Assay [7] in a line: S6 kinase pathway phospho-S6 level changes – cell-based, A549, cytoblot, luminescence, serum-stimulated, primary screen (AID 1158).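 Also: serum-stimulated A549 lung adenocarcinoma cells; signal is phosphorylated S6 detected by cytoblot immunostaining with HRP secondary.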 The note with it: 5 h, higher = more signal.
The target of assay [8] is NADPH oxidase 2 (Homo sapiens) (UniProt P04839). The assay is described as follows: compounds shifting NOX2 Amplex Red fluorescence – cell-based, HEK293-NOX2, PMA-stimulated, NOX inhibitor project, primary screen (AID 1159). Also: test concentration not given here. The note with it: 45 min, higher = more signal, called active from +8 up or from −8 down.
NADPH oxidase 2 (Homo sapiens), sequence (P04839 whole entry, looked up): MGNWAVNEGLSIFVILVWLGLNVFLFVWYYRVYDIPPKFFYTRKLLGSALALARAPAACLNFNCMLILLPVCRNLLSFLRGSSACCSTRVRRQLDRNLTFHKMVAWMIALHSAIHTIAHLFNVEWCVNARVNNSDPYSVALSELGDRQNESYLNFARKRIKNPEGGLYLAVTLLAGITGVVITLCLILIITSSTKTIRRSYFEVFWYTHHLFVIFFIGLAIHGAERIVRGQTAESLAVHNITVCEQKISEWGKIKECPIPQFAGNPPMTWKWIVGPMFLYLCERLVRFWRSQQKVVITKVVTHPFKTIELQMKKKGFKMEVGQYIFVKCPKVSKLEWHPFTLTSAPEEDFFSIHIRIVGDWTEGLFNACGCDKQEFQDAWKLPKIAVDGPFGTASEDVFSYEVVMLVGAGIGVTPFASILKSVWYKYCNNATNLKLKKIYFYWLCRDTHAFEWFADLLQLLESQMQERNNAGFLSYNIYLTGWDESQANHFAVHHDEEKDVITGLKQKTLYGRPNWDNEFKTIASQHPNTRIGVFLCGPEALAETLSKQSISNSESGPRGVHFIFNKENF
The target in assay [9] is NADPH oxidase 4 (Homo sapiens) (UniProt Q9NPH5). The assay is described as follows: compounds shifting NOX4 Amplex Red fluorescence – cell-based, HEK293-NOX4, tetracycline-induced, NOX inhibitor project, primary screen (AID 1160). Conditions: HEK293-NOX4, Amplex Red H2O2 fluorescence, 45 min; higher = more signal, called active from +8 up or from −8 down.
NADPH oxidase 4 (Homo sapiens), sequence (Q9NPH5 whole entry, looked up): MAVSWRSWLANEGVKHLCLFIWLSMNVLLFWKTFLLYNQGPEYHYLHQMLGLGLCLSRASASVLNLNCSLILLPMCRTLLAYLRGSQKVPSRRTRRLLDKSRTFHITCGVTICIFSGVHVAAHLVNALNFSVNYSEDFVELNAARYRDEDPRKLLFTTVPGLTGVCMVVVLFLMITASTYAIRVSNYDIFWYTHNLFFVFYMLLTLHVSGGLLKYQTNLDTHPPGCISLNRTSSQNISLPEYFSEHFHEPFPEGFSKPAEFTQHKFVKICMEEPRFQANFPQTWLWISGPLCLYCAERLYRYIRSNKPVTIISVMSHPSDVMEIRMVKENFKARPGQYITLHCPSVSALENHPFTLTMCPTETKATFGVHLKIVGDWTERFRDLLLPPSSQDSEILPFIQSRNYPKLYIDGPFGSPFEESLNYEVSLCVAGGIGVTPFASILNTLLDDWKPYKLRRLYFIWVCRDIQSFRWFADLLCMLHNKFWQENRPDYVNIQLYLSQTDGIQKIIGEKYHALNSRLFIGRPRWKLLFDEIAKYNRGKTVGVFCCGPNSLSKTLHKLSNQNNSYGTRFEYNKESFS
The target of assay [10] is NADPH oxidase 5 (Homo sapiens) (UniProt Q96PH1). The assay can be described thus: compounds shifting NOX5 Amplex Red fluorescence – cell-based, HEK293-NOX5, NOX inhibitor project, primary screen (AID 1161). The note with it: HEK293-NOX5, ionomycin, 45 min, higher = more signal.
NADPH oxidase 5 (Homo sapiens), sequence (Q96PH1 whole entry, looked up): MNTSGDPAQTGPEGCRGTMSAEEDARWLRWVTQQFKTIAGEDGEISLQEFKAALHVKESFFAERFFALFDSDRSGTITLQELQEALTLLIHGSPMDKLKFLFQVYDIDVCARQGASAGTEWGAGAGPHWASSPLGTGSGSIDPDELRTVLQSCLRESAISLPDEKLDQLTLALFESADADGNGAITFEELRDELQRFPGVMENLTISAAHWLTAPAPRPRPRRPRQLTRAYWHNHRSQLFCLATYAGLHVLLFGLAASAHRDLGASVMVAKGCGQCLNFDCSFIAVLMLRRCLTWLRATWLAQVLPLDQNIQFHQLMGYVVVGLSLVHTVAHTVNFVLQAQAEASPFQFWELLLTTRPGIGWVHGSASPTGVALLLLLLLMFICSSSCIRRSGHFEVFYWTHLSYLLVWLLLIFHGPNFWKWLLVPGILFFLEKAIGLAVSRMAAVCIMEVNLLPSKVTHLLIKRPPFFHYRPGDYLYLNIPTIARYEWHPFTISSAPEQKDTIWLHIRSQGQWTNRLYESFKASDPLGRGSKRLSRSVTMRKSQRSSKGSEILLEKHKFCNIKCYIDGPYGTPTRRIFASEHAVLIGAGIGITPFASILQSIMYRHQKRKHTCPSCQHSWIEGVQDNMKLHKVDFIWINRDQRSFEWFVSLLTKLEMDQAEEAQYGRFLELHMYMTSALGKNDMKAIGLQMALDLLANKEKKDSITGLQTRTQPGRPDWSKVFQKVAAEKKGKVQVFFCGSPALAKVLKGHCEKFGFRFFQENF
Assay [11] in a line: compound effects on lung adenocarcinoma cell viability – A549, calcein-AM fluorescence, 48 h, basal, profiling panel (AID 1162). Also: test concentration not given here. Conditions: higher = more signal.
Assay [12] is described as follows: compound effects on differentiated 3T3-L1 adipocyte viability – cell-based, 3T3-L1 adipocytes, calcein-AM fluorescence, 48 h, basal, profiling panel (AID 1163). Also: test concentration not given here. Conditions: 3T3-L1 adipocytes viability, higher = more signal.
Assay [13] can be described thus: compound effects on hepatocellular carcinoma cell viability – HepG2, calcein-AM fluorescence, 48 h, basal, profiling panel (AID 1164). Also: test concentration not given here. The note with it: higher = more signal.
Assay [14] is described as follows: compound effects on multiple myeloma cell viability – MM1S, calcein-AM fluorescence, 48 h, basal, profiling panel (AID 1165). Also: test concentration not given here. Conditions: higher = more signal.
The nature of assay [15]: calcein-AM signal in unstimulated myeloma cells – cell-based, calcein-AM fluorescence, 48 h, PK04 Diversity Set, profiling panel (AID 1166).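 Also: cells grown under basal conditions without added stimulus; test concentration not given here.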 The note with it: RPMI8226 myeloma viability, higher = more signal.
Assay [16] is described as follows: JC-1 mitochondrial signal, unstimulated HepG2 cells – cell-based, JC-1 fluorescence, 24 h, 100 nL compound, profiling panel (AID 1167). Also: test concentration not given here. Conditions: HepG2 mitochondrial potential, higher = more signal.
Assay [17] is described as follows: JC-1 mitochondrial signal, unstimulated adipocytes – cell-based, JC-1 fluorescence, 3T3-L1 adipocytes, 24 h, 100 nL compound, profiling panel (AID 1168). Also: test concentration not given here. Conditions: JC-1 mitochondrial fluorescence, higher = more signal, called active from +8 up or from −8 down.
Assay [18] can be described thus: JC-1 mitochondrial signal, unstimulated myeloma cells – cell-based, JC-1 fluorescence, RPMI8226, 24 h, 100 nL compound, profiling panel (AID 1169). Also: test concentration not given here. Conditions: JC-1 mitochondrial potential fluorescence, higher = more signal.
The nature of assay [19]: JC-1 mitochondrial signal, unstimulated MM1S myeloma – cell-based, JC-1 fluorescence, 24 h, 100 nL compound, profiling panel (AID 1170). Also: test concentration not given here. Conditions: MM1S mitochondrial potential, higher = more signal.
Assay [20] is described as follows: resazurin metabolic signal in A549 cells – cell-based, resazurin fluorescence, 24 h, PK04 Diversity Set, profiling panel (AID 1171). Also: test concentration not given here. The note with it: A549 viability, higher = more signal, called active from +8 up or from −8 down. In general terms: Alamar Blue is a resazurin reagent that responds to reducing activity.

Turning to `C=CCC(OC(C)=O)[C@@H]1[C@@H](N(Cc2ccc(-c3ccccc3)cc2)C(=O)c2ccc(-c3ccccc3)cc2)c2cc(OCCCO)ccc2N1C(=O)c1ccc2ccccc2n1` (stereo not given in full), the z-score in assay [1] was 0.803 (inactive); in assay [3], 0.135 (inactive); in [4], 0.078 (inactive); in [5], -0.452 (inactive); in [6] it was -0.033 (inactive); in assay [7], 0.364. For the same compound, the z-score in assay [8] is 1.18 (inactive); in assay [9] it was 1.33 (inactive); in assay [10], 1.17; in assay [11], 0.393; in assay [12], 0.167; in assay [13], 0.486. In addition, the z-score in assay [14] is -0.265; in assay [15] it was -0.189; in assay [16] it was 2.22; in assay [17], -0.124 (inactive); in assay [18] it was -0.742; in assay [19], -0.133. In assay [20], the z-score is 1.67 (inactive). In assay [2], the composite z-score came out at 0.026.
In the case of `CN(C)CCCC[C@@H]1NC(=O)[C@H]2C[C@@H](C(=O)NCc3ccc(F)cc3)[C@@H](c3ccc(O)cc3)N2C1=O`, the z-score was 0.104 (inactive) in [1]; 1.2 (inactive) in assay [3]; -0.0251 (inactive) in assay [4]; -6.5 (inactive) in assay [5]; 0.153 (inactive) in assay [6]; -0.449 in [7]. The z-score in [8] was 0.0836 (inactive); in assay [9], 0.799 (inactive); in assay [10], 0.195; in assay [11] it was 0.334; in assay [12], 0.0359; in assay [13], -0.372. The z-score is -0.0511 in assay [14]; -0.23 in assay [15]; 1.28 in [16]; -0.365 (inactive) in assay [17]; -0.152 in assay [18]; 0.195 in [19]. Also, in assay [20], the z-score is 0.377 (inactive). Further, the composite z-score in assay [2] came to 0.364.
As to `CC1CC/C=C\[C@H]2OC34C=CCN(c5ccc(Cl)cc5)C(=O)[C@H]3N(CCCO)C(=O)[C@]4(C)C2C(=O)O1` (stereo not given in full), the z-score was -0.836 (inactive) in assay [1]; 0.113 (inactive) in assay [3]; 0.66 (inactive) in [4]; -0.338 (inactive) in [5]; 0.356 (inactive) in assay [6]; -0.264 in [7]. For the same compound, the z-score in assay [8] is 1.5 (inactive); in [9], -1.22 (inactive); in assay [10], 2.34; in assay [11], 0.606; in assay [12], 0.208; in assay [13], -0.865. Further, the z-score was 1.04 in assay [14]; 0.338 in assay [15]; -0.713 in [16]; -0.887 (inactive) in assay [17]; -0.294 in assay [18]; 1.86 in assay [19]. The z-score in assay [20] is -0.6 (inactive). In assay [2], the composite z-score is 0.135.
As for `COc1ccc(CCNC(=O)[C@@]2(C)c3ccccc3C(=O)N(Cc3cc(C(F)(F)F)cc(C(F)(F)F)c3)[C@H]2c2ccc(CO)cc2)cc1`, the z-score in assay [1] is 1.28 (inactive); in assay [3], 8.19 (active); in assay [4] it was 0.566 (inactive); in assay [5], 1.85 (inactive); in assay [6], -0.388 (inactive); in [7] it was 2.76. The z-score is -3.19 (inactive) in assay [8]; -1.7 (inactive) in [9]; -2.75 in assay [10]; 0.0571 in assay [11]; 1.28 in [12]; -0.23 in [13]. Further, the z-score in [14] was -2.16; in assay [15] it was -3.99; in assay [16], 1.11; in assay [17], -0.299 (inactive); in [18], -0.428; in assay [19], 0.783. In addition, the z-score in [20] was 0.616 (inactive). For the same compound, in [2], the composite z-score was -0.216.
Turning to `CC(C)CNC(=O)[C@@H]1c2ccccc2C(=O)N(CC23CC4CC(CC(C4)C2)C3)[C@H]1c1ccc(CO)cc1`, the z-score in assay [1] was 0.075 (inactive); in assay [3] it was 0.317 (inactive); in [4], -0.93 (inactive); in [5], -0.348 (inactive); in assay [6], -1.22 (inactive); in assay [7] it was 0.84. In addition, the z-score in assay [8] is -0.234 (inactive); in assay [9], -0.616 (inactive); in [10] it was -1.78; in assay [11], 0.226; in [12], 0.918; in [13] it was 0.537. Also, the z-score in assay [14] was 0.107; in assay [15], -0.35; in assay [16], 1.38; in assay [17] it was 1.64 (inactive); in [18] it was -0.217; in assay [19] it was -0.0634. Moreover, the z-score in assay [20] was 0.915 (inactive). In addition, in assay [2], the composite z-score was -0.0559.
